RGS4-Gao reg = modulates binding of RGS4 to human Galphao | P09471 | Multiplexed bead flow cytometry; actives lie on both sides | binding response (% of control), % at 10 µM | actives 0.33% (n = 220,000); in the data active = binding response below about 49% or above about 150%; inactive = in between;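 also: fluorescent Galphao activated with aluminum fluoride binding bead-coupled RGS4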
Target sequence (P09471 whole entry, looked up): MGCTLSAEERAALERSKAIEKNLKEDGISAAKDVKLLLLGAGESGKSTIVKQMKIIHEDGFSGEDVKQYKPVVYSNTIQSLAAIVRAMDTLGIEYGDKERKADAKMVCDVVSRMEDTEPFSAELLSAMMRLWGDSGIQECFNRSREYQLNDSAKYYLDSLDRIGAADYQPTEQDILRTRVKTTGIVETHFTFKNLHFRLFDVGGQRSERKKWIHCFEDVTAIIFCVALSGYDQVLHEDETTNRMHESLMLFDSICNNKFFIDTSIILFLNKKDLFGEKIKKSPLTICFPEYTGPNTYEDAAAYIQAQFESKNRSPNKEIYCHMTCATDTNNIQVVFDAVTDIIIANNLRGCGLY
RGS16-Gao HTS = regulators of human RGS16-Galphao interaction | O15492+P09471 | bead-based flow cytometry RGS16-Galphao binding, fluorescence; actives lie on both sides | binding response (% of control), % at 10 µM | actives 0.38% (n = 220,000);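 also: Galphao activated by GDP with aluminum fluoride before binding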
Target sequence (O15492 whole entry, looked up): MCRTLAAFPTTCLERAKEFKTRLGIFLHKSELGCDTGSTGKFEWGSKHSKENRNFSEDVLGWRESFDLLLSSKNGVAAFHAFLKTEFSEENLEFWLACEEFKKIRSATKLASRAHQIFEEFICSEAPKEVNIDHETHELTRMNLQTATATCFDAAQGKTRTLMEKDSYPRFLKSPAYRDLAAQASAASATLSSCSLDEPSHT
Target sequence (P09471 whole entry, looked up): as the sequence (P09471 whole entry, looked up) above
RGS8-Gao reg = modulates binding of RGS8 to human Galphao; actives 0.34% (n = 220,000); response (percent of control binding), % at 10 µM; multiplexed bead flow cytometry; actives lie on both sides; P09471; in the data active = response below about 60% or above about 140%; inactive = in between;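 also: Galphao activated as the GDP aluminium fluoride complex binding bead-coupled RGS8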
RGS7-Gao reg = human RGS7-Galphao interaction regulation. P09471. Multiplexed bead flow cytometry, RGS7-Galphao binding; actives lie on both sides. binding response (% of control), % at 10 µM. actives 0.35% (n = 220,000). AID 1439; in the data active = binding response below about 49% or above about 150%; inconclusive = no clear call, values can overlap the other calls; inactive = in between;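 also: fluorescent Galphao held in activated GDP-AlF4 state binding bead-coupled RGS7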
RGS4-Gao HTS = regulators of human RGS4-Galphao interaction; AID 1504; shares compounds with RGS16-Gao HTS; RGS4–Galpha-o binding response, % at 10 µM; multiplexed bead flow cytometry, RGS–Galpha-o binding; actives 99% (n = 1,600);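 also: fluorescently labeled Galpha-o bound to GDP with aluminium fluoride binding biotinylated RGS beads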
Biotin-avidin = counter-screen: compounds disrupting biotin binding to avidin beads; AID 1783; inhibition, % at 10 µM; 1,700 tested, under 10 active; streptavidin beads, fluorescein-biotin binding, flow cytometry; shares compounds with RGS16-Gao HTS;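 active = inhibition above 50%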;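 also: median green fluorescence of gated singlet beads compared with DMSO control wells; 0% = DMSO wells and 100% = complete loss of bead fluorescence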
RGS8-Gao confirm = confirmation of regulators of human RGS8-Galphao interaction | binding response (% of control), % at 10 µM | shares compounds with RGS16-Gao HTS | bead-based flow cytometry RGS8-Galphao binding, fluorescence; actives lie on both sides | actives 3% (n = 1,700); in the data active = binding response below about 72% or above about 130%; inactive = in between;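 also: Galphao activated as GDP AlF4 complex before binding bead RGS8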
RGS7-Gao confirm = confirmation of regulators of human RGS7-Galphao interaction | shares compounds with RGS16-Gao HTS | AID 1837 | bead-based flow cytometry RGS7-Galphao binding; actives lie on both sides | response (percent of control binding), % at 10 µM | actives 7.8% (n = 1,700); in the data active = response below about 75% or above about 130%; inactive = in between;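 also: fluorescent Galphao activated with GDP and aluminum fluoride binding bead-coupled RGS7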
RGS16-Gao single = confirmation of regulators of human RGS16-Galphao interaction; shares compounds with RGS16-Gao HTS; bead-based flow cytometry, RGS16-Galphao binding; actives lie on both sides; response (% of control binding), % at 10 µM; actives 4% (n = 1,700); AID 1838; in the data active = response below about 74% or above about 130%; inactive = in between;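 also: Galphao activated as the GDP aluminium fluoride complex binding bead-coupled RGS16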
RGS4-Gao confirm = RGS4-Galphao interaction regulation, single point confirmation | shares compounds with RGS16-Gao HTS | RGS4-Galphao binding, multiplexed bead flow cytometry; actives lie on both sides | binding response (% of control), % at 10 µM | actives 4% (n = 1,700); in the data active = binding response below about 74% or above about 130%; inactive = in between
RGS19-Gao conf = confirmation of regulators of human RGS19-Galphao interaction. response (percent of control binding), % at 10 µM. actives 5% (n = 1,700). bead-based flow cytometry RGS19-Galphao binding; actives lie on both sides. shares compounds with RGS16-Gao HTS; in the data active = response below about 50% or above about 160%; inactive = in between;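 also: 100% = no compound control and 0% = blank background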
Starred values were filed as active, the others as inactive; i = inactive; ? = inconclusive; nt = not tested or not shown; [ ] = remark or other dose. Rows were chosen to be rich in hits. Some 0.78% of all compounds tested hit in one or more screens of this group. Unless noted, no rule for the calls is given here.

SMILES	RGS4-Gao reg	RGS16-Gao HTS	RGS8-Gao reg	RGS7-Gao reg	Biotin-avidin	RGS8-Gao confirm	RGS7-Gao confirm	RGS16-Gao single	RGS4-Gao confirm	RGS19-Gao conf	others
COc1ccc(N2CCN(S(=O)(=O)c3cccs3)CC2)cc1	98.8	106.0	102.5	99.6	nt	nt	nt	nt	nt	nt
O=C(CSc1nnc(C2CC2)n1Cc1ccccc1)NCc1ccccc1	101.9	112.1	101.7	100.8	nt	nt	nt	nt	nt	nt
Cc1sc2nc3c4ccccc4c(NCc4ccco4)nn3c(=O)c2c1C	103.2	104.2	99.2	119.5	nt	nt	nt	nt	nt	nt
Cc1c(NC(=O)COC(=O)COc2ccc(Nc3ccccc3)cc2)c(=O)n(-c2ccccc2)n1C	142.6	141.9	140.4*[activator]	155.1*[activator]	nt	nt	nt	nt	nt	nt	RGS4-Gao HTS=142.6*
Cc1ccc(NC(=O)CO/N=C(\N)c2nonc2N)cc1C	91.9	25.0*	79.8	92.2	-5.2	103.2	106.1	104.6	102.6	86.9	RGS4-Gao HTS=91.9*
CCOC(=O)c1ccc(N2C(=O)CC(N3CCN(C/C=C/c4ccccc4)CC3)C2=O)cc1 (stereo not drawn)	133.7	i	153.5*[activator]	121.6	0.0	109.0	108.4	112.0	104.9	114.8	RGS4-Gao HTS=133.7*
Cc1cccc(N2CCN(C(=O)Cn3sc4nc(C)cc(C)c4c3=O)CC2C)c1 (stereo not drawn)	94.0	21.6*	72.2	103.9	1.6	63.4*	121.5	11.8*	98.8	2.5*	RGS4-Gao HTS=94.0*
C/C(=C\c1cc(C(=O)O)c(C)o1)CO	99.2	96.3	100.2	104.1	nt	nt	nt	nt	nt	nt
Cn1c(C(=O)NCc2ccccc2)cc2oc3ccccc3c21	109.7	nt	114.5	115.5	1.7	99.7	96.9	98.7	100.5	98.9
CN(C)C(=O)CSc1nc2ccccc2c(=O)[nH]1	127.0	109.1	96.5	276.7*[activator]	1.4	101.6	94.7	105.1	100.5	101.5	RGS4-Gao HTS=127.0*
CS(=O)(=O)N(CC(=O)Nc1cccnc1)c1ccc2c(c1)OCO2	nt	nt	nt	nt	3.7	91.7	79.9	84.2	86.9	77.6
Cc1ccsc1C(=O)OCC(=O)N1CC(=O)Nc2ccccc21	90.5	95.1	93.6	89.1	nt	nt	nt	nt	nt	nt
O=C(NC1CCCCCCC1)C1CCN(S(=O)(=O)N2CCCC2)CC1	57.9	55.5	58.5*	51.8	-0.8	97.0	93.2	95.5	96.8	82.8	RGS4-Gao HTS=57.9*
Cc1cc(C)c(C#N)c(SCCS(=O)(=O)c2ccc(C(C)(C)C)cc2)n1	nt	nt	nt	nt	3.0	100.4	96.9	98.0	97.1	92.5
COc1ccccc1NCCC#N	104.2	107.5	104.4	101.9	nt	nt	nt	nt	nt	nt
CC1CCC2(CC1)NC(CO)(CO)CO2 (stereo not drawn)	97.7	69.7	94.1	96.9	nt	nt	nt	nt	nt	nt
Cc1ccc(NS(=O)(=O)c2cccc(C(=O)OCC(=O)NCc3ccco3)c2)cc1	162.6*[activator]	444.2	177.8*[activator]	147.7	-0.7	96.5	92.6	94.4	92.9	73.5
CC(=O)NC(=S)Nc1ccc(NC(=O)COc2ccc(Cl)cc2Cl)cc1	150.3*[activator]	100.0	98.1	184.4*[activator]	1.8	99.9	97.1	95.3	98.8	92.9
CC1(C)OC(=O)C(=Cc2ccc(-c3ccc(S(N)(=O)=O)cc3)o2)C(=O)O1	94.8	93.7	83.2	93.7	-2.2	72.5*	88.3	95.1	93.0	50.5*
O=C(Oc1cccc2cccnc12)c1ccco1	97.1	93.9	93.8	95.8	nt	nt	nt	nt	nt	nt
CC1(C)CC(=O)C2=C(C1)N(c1ccc(F)cc1)C(N)=C(C#N)C2c1cccs1 (stereo not drawn)	107.3	106.2	106.0	106.6	nt	nt	nt	nt	nt	nt
COc1ccc(N2CCN(C(CNC(=O)OCc3ccccc3)c3ccco3)CC2)cc1 (stereo not drawn)	104.2	188.7*[activator]	124.5	106.1	2.7	102.6	98.7	101.4	100.2	97.9	RGS4-Gao HTS=104.2*
Cc1ccc(-c2nn(-c3ccccc3)cc2/C=C2\SC(=S)N(CC(=O)O)C2=O)cc1	95.4	49.5	98.8	?	nt	nt	nt	nt	nt	nt
COc1cc2nc(CN3CCOCC3)n(CC(=O)N3CCCCCC3)c(=O)c2cc1OC	100.8	100.2	99.9	?	nt	nt	nt	nt	nt	nt
Cc1cccc(N=Cc2[nH]c3ccc(Br)c(Cl)c3c2O)c1	141.8	138.8	103.8	153.4*[activator]	nt	nt	nt	nt	nt	nt	RGS4-Gao HTS=141.8*
SMILES	RGS4-Gao reg	RGS16-Gao HTS	RGS8-Gao reg	RGS7-Gao reg	Biotin-avidin	RGS8-Gao confirm	RGS7-Gao confirm	RGS16-Gao single	RGS4-Gao confirm	RGS19-Gao conf	others
COc1ccc(NC(=O)CSc2ncnc3c2cnn3CCc2ccccc2)cc1	-20.0*	-12.1*	19.3*	0.3*	-1.2	100.5	100.8	100.9	102.9	103.1
COCCCNC(=O)c1ccc(CS(=O)(=O)c2ccc(OC)cc2)o1	99.9	100.7	101.6	100.6	nt	nt	nt	nt	nt	nt
Cc1cc(C)c2cc(CNC3CCCC3)c(Cl)nc2c1	80.7	79.6	87.6	100.5	nt	nt	nt	nt	nt	nt
CCn1c(C)cc(/C=C2\SC(=O)N(CC(=O)Nc3ccc(C)c(C)c3)C2=O)c1C	-95.2*	-94.8*	6.0*	-27.5*	-1.4	100.5	91.8	96.7	97.8	95.5
CCOc1ccc(CC(=O)Nc2ccc(NC(=O)c3ccco3)cc2)cc1OCC	27.9*	16.4*	22.9*	20.2*	0.1	101.7	104.0	104.8	105.3	99.6
Cc1cc(NC(=O)c2ccccc2)n(C(C)(C)C)n1	99.1	100.3	101.3	?	nt	nt	nt	nt	nt	nt
COc1ccc(-c2cnnn2-c2ccc(NC(=O)c3ccc(S(=O)(=O)N4CCCCC4)cc3)cc2)cc1	22.2*	14.2	25.1*	21.3*	0.3	99.9	98.8	98.0	98.8	103.4
CCCCCC(=O)N/N=C(\C)c1ccc(NC(=O)c2ccco2)cc1	112.5	113.3	106.6	110.2	nt	nt	nt	nt	nt	nt
Cc1ccc(S(=O)(=O)/N=C2/C=C(Sc3ncn[nH]3)C(=O)c3ccccc32)cc1	86.5	15.2*	64.0	78.6	nt	nt	nt	nt	nt	nt	RGS4-Gao HTS=86.5*
Cc1ccc(-c2nc3cc(N)ccc3o2)c(C)c1	100.2	102.2	100.9	101.7	nt	nt	nt	nt	nt	nt
O=C1CCCC2=C1C(c1ccccc1O)C1=C(CCCC1=O)O2	113.4	258.7	141.4*[activator]	109.6	-0.4	100.2	102.0	101.5	100.6	95.8	RGS4-Gao HTS=113.4*
Fc1ccc(-c2csc(-c3ccccn3)n2)cc1F	103.1	105.2	102.7	105.8	nt	nt	nt	nt	nt	nt

Screens deposited in PubChem by NMMLSC.
